From PubChem
JNK3 blocker: JNK3 (human) kinase inhibition. 60,000 compounds, 0.61% hits. inhibition, % at 8 µM. P53779. purified JNK3 kinase activity, HTS; in the data active = inhibition above about 17%
Target sequence (P53779 whole entry, looked up): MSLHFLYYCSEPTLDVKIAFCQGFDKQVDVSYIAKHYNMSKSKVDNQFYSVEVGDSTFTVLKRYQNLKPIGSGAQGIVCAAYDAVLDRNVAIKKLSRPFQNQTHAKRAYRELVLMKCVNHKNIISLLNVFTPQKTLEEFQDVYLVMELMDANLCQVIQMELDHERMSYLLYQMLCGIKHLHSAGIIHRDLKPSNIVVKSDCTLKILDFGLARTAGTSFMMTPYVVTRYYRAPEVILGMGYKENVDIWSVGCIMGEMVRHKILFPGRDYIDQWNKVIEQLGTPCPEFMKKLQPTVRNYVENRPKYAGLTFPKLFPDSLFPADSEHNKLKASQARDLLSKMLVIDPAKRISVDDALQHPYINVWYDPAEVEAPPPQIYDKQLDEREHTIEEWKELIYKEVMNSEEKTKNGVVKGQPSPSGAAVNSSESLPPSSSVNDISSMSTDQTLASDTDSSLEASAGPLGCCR
FAK blocker: inhibitors of human focal adhesion kinase; Q05397; biochemical FAK kinase activity assay; inhibition, %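 (tested at 7 µM)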; 97,000 compounds, 0.84% hits; AID 727
PTK2B oligo ant: antagonists of human Pyk2 oligomerization | Q14289 | Q293 cells, Pyk2 FERM NanoBiT luminescence; stronger effect = lower value | z-score (the deposit names both 25 µM and 10 µM) | 99,000 compounds, 0.83% hits | AID 1347419;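 active = Z-score of -3 or lower, scaled per plate to the spread of control and sample wells; inactive = z-score above -3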;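 note: negative z-score means lost luminescence so less FERM oligomerization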
NFkB transloc inh: blocks IL-1B driven NFkB nuclear translocation in HUVEC cells. HUVEC IL-1B NFkB p65 nuclear translocation imaging. inhibition, % at 2 µM. 94,000 compounds, 0.43% hits;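 active = inhibition above about 30% together with a positive call from visual inspection of the well image, limit read from the data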;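 note: nuclear over cytoplasmic p65 intensity ratio measured by imaging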
HUVEC tox IL1B: toxic to HUVEC cells under IL-1B stimulation; cell count reduction, % at 2 µM; 94,000 compounds, 0.41% hits; HUVEC cell count loss, Hoechst imaging, IL-1B stimulated;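 active = cell count reduction more than 3 SD above the screen-wide mean, cut at about 70% in these data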
IL1B NFkB pot: enhances IL-1B driven NFkB nuclear translocation. HUVEC IL-1B NFkB p65 nuclear translocation imaging. activation, % at 2 µM. 94,000 compounds, 0.3% hits. AID 819;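 active = activation above 40%, about the mean plus 3 SD, also judged a hit on visual image review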;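 note: percent activation is computed from the nuclear over cytoplasmic p65 intensity ratio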
FAK inh conf: FAK (human) inhibition confirmed; shares compounds with FAK blocker; 750 compounds, 28% hits; FAK kinase biochemical inhibition assay; AID 794; inhibition, % at 7 µM
Of the large screens only hits and unclear results are named; the others gave an inactive call (follow-up assays come after a bar, where shown). The list is not random: actives were taken first. Their share in the collection is about 2.4%. Cut-off read from the data, not from the text of the source, unless noted: active = inhibition above about 19%; inactive = the rest.

Cc1ccc2nc3sc(-c4nnc(-c5ccccc5[N+](=O)[O-])o4)c(N)c3cc2c1	none (no result: JNK3 blocker, PTK2B oligo ant)
COc1cc(Br)cc2cc(C(=O)N3CCCCC3C)c(=O)oc12 (centres undefined)	none
Cc1ccc2nc(-c3ccc(NC(=O)CSc4ccccc4)cc3)[nH]c2c1	FAK blocker 31.7 (no result: JNK3 blocker) | FAK inh conf inactive
Cc1ccc(NC(=O)CSc2nnc(-c3ccco3)c(-c3ccco3)n2)cc1	FAK blocker 19.2 | FAK inh conf inactive
O=C(c1ccco1)[C@@H]1[C@@H]2C(=O)N(c3ccccc3)C(=O)[C@@H]2C2c3ccccc3C=CN21 (some centres undefined)	FAK blocker 19.2 | FAK inh conf inactive
c1ccc(N2CCCCC2)c(NC2=NCCC2)c1	none
CC(C)CCNC(=O)NC(=O)Cn1cc(C(F)(F)F)ccc1=O	none (no result: JNK3 blocker, PTK2B oligo ant)
N#CCSc1nc2scc(-c3cccs3)c2c(=O)n1CCc1ccccc1	none
O=C(Cn1c(=O)oc2cc(S(=O)(=O)N3CCCCCC3)ccc21)NC1CCCCCCC1	FAK blocker 21.5 (no result: PTK2B oligo ant) | FAK inh conf inactive
CC1CCN(S(=O)(=O)c2cccc(-c3cn4cc(Cl)ccc4n3)c2)CC1	none (no result: JNK3 blocker)
Cc1ccc(NC(=O)COc2ccc(/C=N/NC(=O)CSCc3ccccc3)cc2)cc1	FAK blocker 20.2 (no result: JNK3 blocker) | FAK inh conf inactive
c1ccc(-c2cc(-c3nn4c(-c5ccco5)nnc4s3)c3ccccc3n2)cc1	none
CCCn1c(NC(=O)c2ccccc2)nc2ccccc21	none
CC(C)C(C(=O)O)N1C(=O)/C(=C/C=C/c2ccco2)SC1=S (centres undefined)	FAK blocker 87.9 (no result: JNK3 blocker) | FAK inh conf inactive
CCN1C(=O)c2cccc3c(S(=O)(=O)NCc4ccco4)ccc1c23	FAK blocker 20.6 | FAK inh conf inactive
C=CCn1c(SCC(=O)N2CCCC2)nc2scc(-c3cccs3)c2c1=O	FAK blocker 40.5 (no result: JNK3 blocker) | FAK inh conf 30.5
CCOC(=O)c1sc(C)c2c1NC1(CCCCCC1)NC2=O	FAK blocker 68.3 (no result: JNK3 blocker) | FAK inh conf inactive
NC(=O)C1(N2CCCCC2)CCN(C(=O)CSc2nc(C(F)(F)F)cc(=O)[nH]2)CC1	none
Cc1c(NC(=O)c2ccc(F)cc2)c(=O)n(-c2ccccc2)n1C	none (no result: PTK2B oligo ant)
Cc1ccc(C)c(N2CCN(C(=O)CCS(=O)(=O)c3cccc4nonc34)CC2)c1	none (no result: JNK3 blocker, FAK blocker, NFkB transloc inh, HUVEC tox IL1B, IL1B NFkB pot)
O=C(C1CCN(c2ccc(N3CCOCC3)nn2)CC1)N1CCN(c2ccc(F)cc2)CC1	none
COc1ccccc1-n1nnnc1SCc1cc2c(cc1Br)OCO2	none
c1ccc(-n2nnnc2-n2cnc3ccccc32)cc1	none
CC1(C)CC(=O)C2=C(C1)N(CC1CCCO1)C(=O)C2(NC(=O)c1cccnc1)C(F)(F)F (centres undefined)	none
